Measurements reported in the supplement of paper PMC11732987, “Enantioselective OTUD7B fragment discovery through chemoproteomics screening and high-throughput optimisation” (Communications Chemistry, 2025).

Assays:
Assay in all cases: log2 ratio of Biotin-Ahx-Ub-VS probe labelling (fragment/DMSO); higher = less target engagement (more negative = stronger competition), active = hit call of the paper (q ≤ 0.05, log2 ratio ≤ -1)
Settings in all cases: compound concentration: 200 uM; treatment time: 3 h
USP34 = USP34 (UniProt Q70CQ2)
Sequence of USP34 (Q70CQ2 whole entry, the tested form may be a part): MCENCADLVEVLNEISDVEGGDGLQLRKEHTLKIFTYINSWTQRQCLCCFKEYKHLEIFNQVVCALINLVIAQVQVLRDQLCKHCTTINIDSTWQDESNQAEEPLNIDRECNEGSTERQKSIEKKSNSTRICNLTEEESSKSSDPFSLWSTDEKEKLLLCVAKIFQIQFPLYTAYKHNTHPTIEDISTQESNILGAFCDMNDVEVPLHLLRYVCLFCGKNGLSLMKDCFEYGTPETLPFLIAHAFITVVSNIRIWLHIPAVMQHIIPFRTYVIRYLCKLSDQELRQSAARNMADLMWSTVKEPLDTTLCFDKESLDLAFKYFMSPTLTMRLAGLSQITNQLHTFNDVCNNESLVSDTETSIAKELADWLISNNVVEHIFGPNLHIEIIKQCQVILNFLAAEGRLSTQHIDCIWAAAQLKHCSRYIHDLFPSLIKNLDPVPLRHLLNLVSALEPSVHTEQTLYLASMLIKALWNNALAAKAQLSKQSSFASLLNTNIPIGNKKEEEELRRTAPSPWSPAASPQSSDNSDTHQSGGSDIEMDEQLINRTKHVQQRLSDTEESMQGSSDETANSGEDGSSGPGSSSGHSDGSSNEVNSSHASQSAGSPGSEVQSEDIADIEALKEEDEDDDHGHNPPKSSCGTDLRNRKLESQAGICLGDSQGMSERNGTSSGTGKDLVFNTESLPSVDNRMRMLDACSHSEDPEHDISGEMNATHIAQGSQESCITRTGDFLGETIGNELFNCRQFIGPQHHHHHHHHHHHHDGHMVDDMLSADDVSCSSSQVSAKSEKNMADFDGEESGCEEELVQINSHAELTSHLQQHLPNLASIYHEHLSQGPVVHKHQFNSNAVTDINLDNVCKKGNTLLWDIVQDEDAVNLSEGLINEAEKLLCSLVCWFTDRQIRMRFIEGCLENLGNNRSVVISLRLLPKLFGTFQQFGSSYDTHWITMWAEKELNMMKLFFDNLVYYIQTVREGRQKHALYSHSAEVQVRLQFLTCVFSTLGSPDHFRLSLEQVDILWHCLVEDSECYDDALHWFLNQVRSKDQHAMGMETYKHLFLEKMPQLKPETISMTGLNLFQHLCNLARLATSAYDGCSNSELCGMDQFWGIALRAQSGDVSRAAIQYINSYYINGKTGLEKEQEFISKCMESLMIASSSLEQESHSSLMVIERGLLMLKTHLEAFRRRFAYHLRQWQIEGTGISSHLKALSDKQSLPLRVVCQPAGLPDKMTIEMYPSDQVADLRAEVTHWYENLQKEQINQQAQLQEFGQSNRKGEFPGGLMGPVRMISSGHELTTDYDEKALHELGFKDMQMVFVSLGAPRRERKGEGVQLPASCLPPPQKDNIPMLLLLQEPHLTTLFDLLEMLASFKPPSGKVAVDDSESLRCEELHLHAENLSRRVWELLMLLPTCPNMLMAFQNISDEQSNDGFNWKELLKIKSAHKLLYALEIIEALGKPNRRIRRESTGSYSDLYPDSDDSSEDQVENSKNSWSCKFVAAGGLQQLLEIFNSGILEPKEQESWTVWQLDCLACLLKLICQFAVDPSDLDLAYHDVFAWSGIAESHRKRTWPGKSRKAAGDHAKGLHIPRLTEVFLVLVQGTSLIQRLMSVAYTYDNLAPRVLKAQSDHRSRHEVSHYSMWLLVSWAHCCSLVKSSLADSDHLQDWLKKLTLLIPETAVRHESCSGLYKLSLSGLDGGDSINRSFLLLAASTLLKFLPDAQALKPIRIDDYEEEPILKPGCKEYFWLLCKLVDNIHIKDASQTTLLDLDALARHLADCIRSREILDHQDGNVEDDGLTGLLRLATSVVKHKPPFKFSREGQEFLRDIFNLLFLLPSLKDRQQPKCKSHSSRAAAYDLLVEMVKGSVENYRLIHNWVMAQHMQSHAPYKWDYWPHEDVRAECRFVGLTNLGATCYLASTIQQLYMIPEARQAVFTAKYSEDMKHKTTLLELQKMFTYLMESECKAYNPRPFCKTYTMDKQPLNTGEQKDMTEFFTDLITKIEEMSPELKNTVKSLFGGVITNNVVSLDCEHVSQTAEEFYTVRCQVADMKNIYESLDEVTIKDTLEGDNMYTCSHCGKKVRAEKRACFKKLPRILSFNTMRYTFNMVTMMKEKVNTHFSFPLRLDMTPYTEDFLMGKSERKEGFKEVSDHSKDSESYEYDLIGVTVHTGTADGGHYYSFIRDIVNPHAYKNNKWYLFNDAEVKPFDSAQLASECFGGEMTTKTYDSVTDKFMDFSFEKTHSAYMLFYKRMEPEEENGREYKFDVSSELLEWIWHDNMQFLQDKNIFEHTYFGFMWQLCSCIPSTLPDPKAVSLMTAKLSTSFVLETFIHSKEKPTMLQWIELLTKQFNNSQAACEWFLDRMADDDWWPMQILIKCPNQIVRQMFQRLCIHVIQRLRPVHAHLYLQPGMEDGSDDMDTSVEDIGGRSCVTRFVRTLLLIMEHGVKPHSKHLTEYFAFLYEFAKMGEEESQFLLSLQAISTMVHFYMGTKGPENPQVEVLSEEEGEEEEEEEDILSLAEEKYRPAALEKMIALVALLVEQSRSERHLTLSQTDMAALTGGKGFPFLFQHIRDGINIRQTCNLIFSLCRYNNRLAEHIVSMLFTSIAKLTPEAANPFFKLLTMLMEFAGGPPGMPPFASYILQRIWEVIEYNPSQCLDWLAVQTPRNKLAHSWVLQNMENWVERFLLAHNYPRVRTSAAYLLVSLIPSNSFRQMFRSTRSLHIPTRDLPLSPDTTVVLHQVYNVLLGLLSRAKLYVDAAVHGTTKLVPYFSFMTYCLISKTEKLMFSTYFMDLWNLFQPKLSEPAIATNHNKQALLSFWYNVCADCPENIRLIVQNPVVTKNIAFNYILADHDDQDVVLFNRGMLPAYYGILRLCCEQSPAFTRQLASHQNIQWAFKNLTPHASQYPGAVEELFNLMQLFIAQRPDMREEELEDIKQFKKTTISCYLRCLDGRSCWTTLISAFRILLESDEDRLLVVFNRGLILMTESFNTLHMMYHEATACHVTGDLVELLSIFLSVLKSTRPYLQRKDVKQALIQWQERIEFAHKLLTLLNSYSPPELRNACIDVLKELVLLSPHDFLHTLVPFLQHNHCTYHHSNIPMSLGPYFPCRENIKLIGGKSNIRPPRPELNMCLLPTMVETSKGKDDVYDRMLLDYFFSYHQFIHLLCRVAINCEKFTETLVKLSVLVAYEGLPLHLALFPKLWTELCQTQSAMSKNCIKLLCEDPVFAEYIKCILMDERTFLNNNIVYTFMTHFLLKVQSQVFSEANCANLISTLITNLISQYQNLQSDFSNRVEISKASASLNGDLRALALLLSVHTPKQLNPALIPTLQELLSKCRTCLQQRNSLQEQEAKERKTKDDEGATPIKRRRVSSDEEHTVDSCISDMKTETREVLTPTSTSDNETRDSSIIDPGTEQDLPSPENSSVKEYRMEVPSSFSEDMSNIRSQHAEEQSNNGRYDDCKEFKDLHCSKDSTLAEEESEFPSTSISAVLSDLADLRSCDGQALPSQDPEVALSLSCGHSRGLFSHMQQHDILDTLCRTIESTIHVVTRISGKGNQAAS
Procedure, shortened: (§1)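 HEK293T lysate, 495 µg per sample in Tris/CHAPS/IGEPAL buffer with protease inhibitors, was treated in triplicate with fragment at 200 µM or vehicle for 3 h and then with Biotin-Ahx-Ub-VS at 0.5 µM final for 1 h. Labelled DUBs were NeutrAvidin-enriched, digested with LysC and trypsin, and run by diaPASEF LC-MS/MS. Spectronaut label-free quantities were global-median-normalised, and values are average log2 fragment/vehicle ratios by unpaired t-test on proteins with ≥2 unique peptides.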

USP36 = target: T1, USP36 (UniProt Q9P275)
T1 sequence (whole entry): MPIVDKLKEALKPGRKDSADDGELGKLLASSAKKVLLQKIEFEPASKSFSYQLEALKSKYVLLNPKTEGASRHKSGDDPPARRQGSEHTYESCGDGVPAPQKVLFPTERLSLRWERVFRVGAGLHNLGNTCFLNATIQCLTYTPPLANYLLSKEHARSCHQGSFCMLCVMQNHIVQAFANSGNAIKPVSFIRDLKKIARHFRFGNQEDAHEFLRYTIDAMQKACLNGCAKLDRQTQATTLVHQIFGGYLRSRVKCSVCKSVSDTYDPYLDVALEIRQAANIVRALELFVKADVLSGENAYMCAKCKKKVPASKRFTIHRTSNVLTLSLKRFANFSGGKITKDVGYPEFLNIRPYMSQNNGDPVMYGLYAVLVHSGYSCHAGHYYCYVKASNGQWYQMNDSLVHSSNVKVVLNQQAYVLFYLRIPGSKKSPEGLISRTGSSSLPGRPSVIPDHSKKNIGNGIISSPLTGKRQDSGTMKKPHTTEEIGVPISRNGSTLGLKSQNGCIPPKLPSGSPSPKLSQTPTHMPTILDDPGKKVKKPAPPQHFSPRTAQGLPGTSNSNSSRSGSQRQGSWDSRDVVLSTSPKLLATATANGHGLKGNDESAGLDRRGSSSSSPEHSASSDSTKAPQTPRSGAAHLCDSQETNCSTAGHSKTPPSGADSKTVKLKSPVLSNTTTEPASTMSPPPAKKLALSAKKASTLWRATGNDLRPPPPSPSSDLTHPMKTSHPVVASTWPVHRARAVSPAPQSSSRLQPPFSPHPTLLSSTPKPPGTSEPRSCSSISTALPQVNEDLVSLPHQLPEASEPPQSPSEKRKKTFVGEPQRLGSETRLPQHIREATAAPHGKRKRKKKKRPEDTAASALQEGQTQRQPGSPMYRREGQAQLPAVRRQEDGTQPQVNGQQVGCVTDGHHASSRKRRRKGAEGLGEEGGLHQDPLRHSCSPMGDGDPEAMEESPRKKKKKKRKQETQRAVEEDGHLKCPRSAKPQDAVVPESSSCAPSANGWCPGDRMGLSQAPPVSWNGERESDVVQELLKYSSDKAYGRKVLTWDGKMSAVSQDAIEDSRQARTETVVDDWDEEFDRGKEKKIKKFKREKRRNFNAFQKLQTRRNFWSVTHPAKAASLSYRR
Procedure, shortened: as §1

USP38 = target: T2, USP38 (UniProt Q8NB14)
T2 sequence (whole entry): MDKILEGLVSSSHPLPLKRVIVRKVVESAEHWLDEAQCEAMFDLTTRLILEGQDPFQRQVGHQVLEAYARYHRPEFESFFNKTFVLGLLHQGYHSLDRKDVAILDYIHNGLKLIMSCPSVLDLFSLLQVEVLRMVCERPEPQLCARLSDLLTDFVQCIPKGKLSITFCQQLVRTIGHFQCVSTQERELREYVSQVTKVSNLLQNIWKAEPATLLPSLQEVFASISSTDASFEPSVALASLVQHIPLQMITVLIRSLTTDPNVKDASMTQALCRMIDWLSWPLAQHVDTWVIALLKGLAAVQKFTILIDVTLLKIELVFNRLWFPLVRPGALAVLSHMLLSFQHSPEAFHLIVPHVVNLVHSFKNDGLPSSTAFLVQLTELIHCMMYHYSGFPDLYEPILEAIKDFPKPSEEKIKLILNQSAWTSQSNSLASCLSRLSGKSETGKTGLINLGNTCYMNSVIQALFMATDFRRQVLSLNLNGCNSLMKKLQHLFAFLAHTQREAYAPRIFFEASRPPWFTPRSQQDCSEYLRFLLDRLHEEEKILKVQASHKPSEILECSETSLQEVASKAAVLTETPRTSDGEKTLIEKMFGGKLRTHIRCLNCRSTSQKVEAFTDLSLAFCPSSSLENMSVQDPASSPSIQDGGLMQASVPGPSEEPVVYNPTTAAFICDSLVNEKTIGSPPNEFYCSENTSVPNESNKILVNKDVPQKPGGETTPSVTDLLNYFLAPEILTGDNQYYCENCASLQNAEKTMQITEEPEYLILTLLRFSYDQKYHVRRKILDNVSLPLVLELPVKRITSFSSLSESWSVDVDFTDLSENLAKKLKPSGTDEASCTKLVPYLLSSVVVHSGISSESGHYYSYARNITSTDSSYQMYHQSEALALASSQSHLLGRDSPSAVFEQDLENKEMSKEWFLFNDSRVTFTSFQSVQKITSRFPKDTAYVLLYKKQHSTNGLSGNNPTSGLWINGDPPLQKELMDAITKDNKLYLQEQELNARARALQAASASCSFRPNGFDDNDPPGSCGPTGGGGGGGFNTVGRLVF
Procedure, shortened: as §1

USP39 = target: T3, USP39 (UniProt Q53GS9)
T3 sequence (whole entry): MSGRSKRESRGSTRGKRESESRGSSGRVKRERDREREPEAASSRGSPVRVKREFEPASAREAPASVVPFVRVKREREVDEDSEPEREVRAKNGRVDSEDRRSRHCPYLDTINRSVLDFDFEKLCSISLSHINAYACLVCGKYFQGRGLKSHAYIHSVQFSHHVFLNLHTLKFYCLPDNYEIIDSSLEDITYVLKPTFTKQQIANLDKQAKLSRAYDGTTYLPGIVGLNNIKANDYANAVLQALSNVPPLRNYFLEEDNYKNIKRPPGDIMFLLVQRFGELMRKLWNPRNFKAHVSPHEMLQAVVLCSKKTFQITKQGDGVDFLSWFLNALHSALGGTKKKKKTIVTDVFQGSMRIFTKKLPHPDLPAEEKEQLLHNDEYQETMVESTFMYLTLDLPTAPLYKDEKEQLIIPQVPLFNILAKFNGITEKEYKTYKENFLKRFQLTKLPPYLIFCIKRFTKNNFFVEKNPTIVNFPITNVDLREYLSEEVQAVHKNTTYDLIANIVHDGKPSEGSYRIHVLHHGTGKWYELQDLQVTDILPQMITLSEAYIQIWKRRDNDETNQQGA
Procedure, shortened: as §1

USP4 = target: T4, USP4 (UniProt Q13107)
T4 sequence (whole entry): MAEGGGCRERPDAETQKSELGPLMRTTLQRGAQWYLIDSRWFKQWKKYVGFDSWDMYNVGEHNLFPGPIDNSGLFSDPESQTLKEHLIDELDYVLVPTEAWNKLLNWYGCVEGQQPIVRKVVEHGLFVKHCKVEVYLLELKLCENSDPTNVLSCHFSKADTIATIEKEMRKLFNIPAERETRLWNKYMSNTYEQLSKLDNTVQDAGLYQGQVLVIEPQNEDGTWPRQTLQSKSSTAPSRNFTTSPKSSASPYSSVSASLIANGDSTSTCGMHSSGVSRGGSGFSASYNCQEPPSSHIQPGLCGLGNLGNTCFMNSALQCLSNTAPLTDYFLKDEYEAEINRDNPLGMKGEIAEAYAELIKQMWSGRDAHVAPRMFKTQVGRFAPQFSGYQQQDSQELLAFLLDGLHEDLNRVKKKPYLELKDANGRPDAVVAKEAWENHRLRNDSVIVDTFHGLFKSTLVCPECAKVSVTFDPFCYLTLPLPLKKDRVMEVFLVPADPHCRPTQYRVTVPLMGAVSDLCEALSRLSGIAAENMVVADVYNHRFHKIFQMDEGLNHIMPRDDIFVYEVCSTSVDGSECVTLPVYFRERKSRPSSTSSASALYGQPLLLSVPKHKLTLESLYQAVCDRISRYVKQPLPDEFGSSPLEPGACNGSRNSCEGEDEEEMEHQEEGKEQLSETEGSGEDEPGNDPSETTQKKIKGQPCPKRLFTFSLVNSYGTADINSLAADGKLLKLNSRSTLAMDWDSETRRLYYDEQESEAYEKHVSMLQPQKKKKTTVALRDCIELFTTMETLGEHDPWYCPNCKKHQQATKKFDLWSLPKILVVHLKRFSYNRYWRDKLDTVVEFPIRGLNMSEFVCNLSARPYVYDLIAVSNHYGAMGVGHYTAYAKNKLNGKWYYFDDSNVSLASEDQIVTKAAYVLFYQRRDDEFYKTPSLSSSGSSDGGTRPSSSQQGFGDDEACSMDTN
Procedure, shortened: as §1

Measured: log2 ratio of Biotin-Ahx-Ub-VS probe labelling

Cc1cc(C2CCCN2C(=O)CCl)nn1C.Cl (stereo not given)
inactive: USP34 -0.179 | USP36 -0.0531 | USP38 -0.227 | USP39 -0.281 | USP4 -0.154
